From PubChem
Shown are actives, neighbours in structure and some others; about 1.5% of the full set was active somewhere.
Myeloid diff MLP: promotes myeloid progenitor differentiation; calls only at 10 µM; AID 624256; ER-HoxA9 myeloid progenitors, lysozyme-GFP differentiation, flow cytometry; hit rate 1% among 360,000;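 active = normalized GFP-positive differentiation at or above the plate's own cutoff, the solvent-only control mean plus 3 SD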;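 also: cells exposed to compound for four days before flow analysis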
NOD2 RIPK2 PPI: inhibitors of human NOD2-RIPK2 interaction. O43353. CHO BLA complementation NOD2-RIPK2, CCF4 ratio. inhibition, % at 4.98 µM. hit rate 0.38% among 360,000. AID 624267; in the data active = inhibition above about 21%;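 also: 0% = vehicle only and 100% = reference blocker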
TLR4-MyD88 BLA: TLR4-MyD88 interaction inhibition in cells; inhibition, % at 8.4 µM; AID 861; HeLa CL3-4 TLR4/MyD88 BLA complementation, FRET ratio; hit rate 0.18% among 200,000; in the data active = inhibition above about 25%;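 also: 0% = vehicle and 100% = reference inhibitor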
TLR9-MyD88 inh: inhibitors of human TLR9-MyD88 binding. inhibition, % at 4.98 µM. hit rate 0.21% among 340,000. CHO BLA complementation TLR9-MyD88, CCF4 FRET ratio. Q9NR96+Q99836;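 active = inhibition above the mean over all tested compounds plus 3 SD, cut at about 21% in these data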;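 also: 0% = DMSO only wells and 100% = clavulanate BLA inhibitor control wells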
Target sequence (Q99836 whole entry, looked up): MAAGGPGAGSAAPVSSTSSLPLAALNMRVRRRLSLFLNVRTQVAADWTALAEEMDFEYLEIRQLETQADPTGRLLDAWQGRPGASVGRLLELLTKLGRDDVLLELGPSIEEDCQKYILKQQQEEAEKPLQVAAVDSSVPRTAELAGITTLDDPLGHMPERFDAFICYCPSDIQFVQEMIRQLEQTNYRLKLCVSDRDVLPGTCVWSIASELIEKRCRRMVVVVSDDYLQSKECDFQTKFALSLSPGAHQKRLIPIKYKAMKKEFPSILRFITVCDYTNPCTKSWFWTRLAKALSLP
Target sequence (Q9NR96 whole entry, looked up): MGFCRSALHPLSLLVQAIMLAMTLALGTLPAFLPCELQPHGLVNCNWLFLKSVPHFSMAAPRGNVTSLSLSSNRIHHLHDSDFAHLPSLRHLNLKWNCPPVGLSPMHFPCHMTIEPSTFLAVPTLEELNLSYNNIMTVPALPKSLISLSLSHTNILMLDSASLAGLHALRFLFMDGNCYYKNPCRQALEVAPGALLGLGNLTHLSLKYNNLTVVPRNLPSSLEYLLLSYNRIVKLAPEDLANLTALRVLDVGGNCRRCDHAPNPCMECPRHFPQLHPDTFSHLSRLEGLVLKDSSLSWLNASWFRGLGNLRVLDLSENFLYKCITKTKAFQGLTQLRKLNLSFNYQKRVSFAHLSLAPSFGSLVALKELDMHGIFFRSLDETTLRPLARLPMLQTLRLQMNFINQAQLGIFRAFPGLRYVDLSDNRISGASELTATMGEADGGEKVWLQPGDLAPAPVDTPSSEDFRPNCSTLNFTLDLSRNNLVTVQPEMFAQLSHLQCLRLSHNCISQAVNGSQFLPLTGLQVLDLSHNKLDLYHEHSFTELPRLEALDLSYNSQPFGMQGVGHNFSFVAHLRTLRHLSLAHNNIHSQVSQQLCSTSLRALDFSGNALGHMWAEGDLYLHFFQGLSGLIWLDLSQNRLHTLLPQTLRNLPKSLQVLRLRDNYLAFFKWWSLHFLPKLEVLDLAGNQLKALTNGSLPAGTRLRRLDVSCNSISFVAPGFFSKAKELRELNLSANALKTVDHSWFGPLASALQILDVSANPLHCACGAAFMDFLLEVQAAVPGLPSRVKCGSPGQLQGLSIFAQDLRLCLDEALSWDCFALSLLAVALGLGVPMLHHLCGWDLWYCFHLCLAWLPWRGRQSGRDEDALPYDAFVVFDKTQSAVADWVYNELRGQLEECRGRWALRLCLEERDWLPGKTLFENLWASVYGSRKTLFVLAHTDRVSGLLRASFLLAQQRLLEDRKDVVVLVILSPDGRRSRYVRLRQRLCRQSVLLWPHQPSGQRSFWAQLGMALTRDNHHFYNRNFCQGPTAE
Myeloid diff: myeloid differentiation induction. shares compounds with Myeloid diff MLP. ER-HoxA9 myeloid progenitors, GFP/Mac1 double-positive flow. calls only. hit rate 2% among 2,300. AID 651706;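 active = share of green or green-and-red cells above 9 and 9% in run 1 or 4 and 3% in run 2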
GFP autofluor: flagged as fluorescent in myeloid differentiation counter-screen; shares compounds with Myeloid diff MLP; ER-HoxA9 myeloid progenitors, no estrogen, GFP autofluorescence flow cytometry; vehicle wells 0%, positive control 100%; fluorescence response, % (concentration not given with the values); hit rate 7.4% among 2,300; AID 651707;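 active = over 5% cells positive for green fluorescent reporter, or over 2% positive for both it and APC stain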;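 also: range taken on the double positive population between DMSO and positive control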
Numbers without * were called inactive; i = inactive; ? = inconclusive; nt = no result shown; + = active, no number.

SMILES	Myeloid diff MLP	NOD2 RIPK2 PPI	TLR4-MyD88 BLA	TLR9-MyD88 inh	Myeloid diff	GFP autofluor
CC(C)(C)OC(=O)N[C@H](C(=O)OC(C)(C)C)c1ccc2ccccc2c1	+	-4.7	nt	-3.6	i	0.6
Cc1cccc(C(=O)N[C@H](C(=O)Nc2cccc(S(=O)(=O)N3CCCC3)c2)C(C)C)c1	i	-7.3	nt	3.9	i	0.0
CCOc1cc(-c2ccccc2)nc2c1CN(S(=O)(=O)c1ccc(C)cc1)C(c1cccc(Cl)c1)C2 (stereo not given)	i	-5.8	nt	nt	nt	nt
Cc1noc(C)c1C(=O)N(C)C[C@@H]1OCc2ccccc2-c2c(n(C)c3ccccc23)C(=O)N([C@H](C)CO)C[C@H]1C	i	-7.6	nt	6.5	nt	nt
CC(C)(C)NC(=O)C(c1ccc(-c2ccccc2)cc1)N(C[C@H]1CC[C@@H]([C@@H]2CC[C@H](CO)O2)O1)C(=O)c1ccc(C(C)(C)C)cc1 (stereo not given in full)	i	2.0	nt	-7.4	i	0.0
O=C(Nc1c(-c2ccc3c(c2)OCO3)[nH][nH]c1=O)c1cccc(C(F)(F)F)c1	i	-5.7	nt	nt	nt	nt
COCCN(C(=O)COC(=O)CCc1nc2ccccc2s1)c1c(N)n(Cc2ccccc2)c(=O)[nH]c1=O	i	6.6	nt	1.5	nt	nt
COc1ccc(C2C(Oc3ccccc3C)C(=O)N2Cc2ccc(F)cc2)cc1OC (stereo not given)	i	4.1	15.3	-2.0	i	0.0
CCOc1cc(C)nc(NCc2ccccc2)n1	+	-1.2	2.1	7.6	i	3.7
O=C(O)CCC(=O)Nc1ccc(Cc2ccc(NC(=O)CCC(=O)O)cc2)cc1	+	4.0	1.9	-3.8	i	0.0
CCOc1ccc(N2C(=O)CS/C2=N/NC(=O)COc2ccc3ccccc3c2)cc1	i	4.0	-6.5	2.9	i	0.9
CC(=O)N(C)C[C@@H]1Oc2ncc(Br)cc2C(=O)N([C@H](C)CO)C[C@@H]1C	i	3.3	nt	0.4	nt	nt
Cc1cccc(C)c1-n1nnnc1C(c1ccnc2ccccc12)N1CCCN(C(=O)OC(C)(C)C)CC1 (stereo not given)	i	0.7	nt	nt	nt	nt
CC1(C(=O)NCc2ccccc2)CSCC(=O)N1Cc1cccc(C(F)(F)F)c1 (stereo not given)	i	-1.8	nt	nt	nt	nt
O=C(Nc1ccccc1)C1=C[C@@H](c2ccccc2)C[C@@H](OCc2ccc(CO)cc2)O1	i	-3.1	7.1	-14.1	nt	nt
COc1cc(OC)cc(C(=O)NCC(=O)N2CC=C(c3ccccc3)CC2)c1	?	4.5	nt	5.9	nt	nt
Cn1cc(CC(=O)N2CCN(c3ccc(Cl)cc3)CC2)c2ccccc21	i	7.1	4.1	-6.3	i	0.8
CCCOc1ccc(C(=O)NC(=S)N2CCN(c3cc4c(cc3F)c(=O)c(C(=O)O)cn4CC)CC2)cc1	+	-7.9	nt	-0.6	i	3.4
Cc1ccc(N2C(=O)c3cccc4c(C(=O)O)ccc(c34)C2=O)cc1	nt	nt	-13.7	nt	nt	nt
O=C1Nc2ccccc2N(C(=O)c2ccc(-c3ccccc3)cc2)C1c1nc2ccccc2[nH]1 (stereo not given)	i	-4.4	nt	nt	nt	nt
O=C(NCc1ccccc1)c1cc(C2COCCN2C(=O)CCc2ccccc2)on1 (stereo not given)	i	-3.4	nt	nt	nt	nt
COc1cc(OC)cc(C2=Cc3ccccc3C(CC(=O)c3ccco3)N2c2ccc(-c3cncnc3)cc2)c1 (stereo not given)	i	-9.5	nt	nt	nt	nt
CCOC(=O)N=S(N)(=O)c1ccccc1 (stereo not given)	i	-11.9	11.2	-2.5	nt	nt
Cn1nccc1C(=O)Nc1sc2c(c1C(N)=O)CCCC2	i	-5.0	-8.8	-7.0	i	0.0
CCC(=O)N1CCC1(C)C(=O)Nc1ccccc1 (stereo not given)	i	-1.8	nt	nt	nt	nt
SMILES	Myeloid diff MLP	NOD2 RIPK2 PPI	TLR4-MyD88 BLA	TLR9-MyD88 inh	Myeloid diff	GFP autofluor
CC(Oc1ccc(-c2ccccc2)c(F)c1)c1ccn(S(=O)(=O)c2ccc(F)cc2)n1 (stereo not given)	i	1.8	-6.4	-6.8	i	0.7
CCCCCCCCN1C(=O)[C@H](CC(=O)N2CCN(C(=O)C3CC3)CC2)C[C@@]2(C(=O)OCC)CCCC=C12	i	1.2	nt	nt	nt	nt
CCOC(=O)c1cc2c(c(-c3ccccc3)n1)[C@@H](CCO)N(S(=O)(=O)C(C)(C)C)C2	i	-0.2	nt	-2.5	i	0.6
CCCn1nnc(NC(=O)c2cc(Br)ccc2OC)n1	i	-8.9	-2.7	-1.2	i	0.0
O=C(CCS(=O)(=O)c1ccc(F)cc1)Nc1ccc(N2CCN(Cc3ccccc3)CC2)cc1	i	-5.7	nt	-4.7	nt	nt
CC1CCN(c2ccc3c(c2)S(=O)(=O)c2cccc(C(=O)NCc4ccc(F)cc4)c2C3=O)CC1	i	-0.3	nt	5.8	nt	nt
NC(=O)CC(NC(=O)c1ccccc1)c1ccc(NCc2ccc(F)cc2)c([N+](=O)[O-])c1 (stereo not given)	+	1.0	nt	11.6	i	0.0
CNCCCOc1ccc(C)cc1OC	i	-11.2	-4.9	-2.6	i	0.3
CN1CCc2c(sc(/N=C/c3c[nH]c4ccccc34)c2C(N)=O)C1	+	-12.2	nt	nt	i	0.0
Cc1c(Cl)cccc1N=Cc1ccc([N+](=O)[O-])s1	i	-16.1	-8.3	5.8	i	0.0
CC1CN(C(=O)CN2C(=O)NC3(CCCCCCC3)C2=O)CC(C)O1 (stereo not given)	+	-3.1	1.7	0.1	i	0.8
COc1ccc(N2CCN(CC(=O)c3ccc(O)cc3O)CC2)cc1	i	-7.4	nt	2.6	nt	nt
C[C@]12C=CC(=O)C=C1CC[C@H]1[C@@H]3C[C@@H](O)[C@](O)(C(=O)CO)[C@@]3(C)C[C@H](O)[C@@]12F	i	-23.7	-0.5	-14.9	i	0.0
O=[N+]([O-])c1cccc(N/N=C/c2cc([N+](=O)[O-])ccc2O)c1	i	-0.6	15.0	5.7	nt	nt
Cc1ccc(NC(=O)CSc2ncnc3ccccc23)cc1S(=O)(=O)N1CCCCCC1	+	8.1	-4.6	14.6	i	0.4
COc1ccc(N2C(=O)C3CCCN3C2c2ccc(Cl)cc2)cc1 (stereo not given)	i	-7.5	10.1	1.5	nt	nt
Cc1cc(Nc2ccccc2)c2c([N+](=O)[O-])ccc(C)c2n1	i	-8.6	5.4	3.2	i	0.0
N#CCCSc1nc(N2CCOCC2)c2c(c1C#N)CCCC2	i	0.1	-13.4	-2.8	i	0.0
CCc1nc2ccc(C(=O)NCCCN3CCCC3=O)cn2c1N(CC)C(C)=O	i	-16.2	nt	nt	nt	nt
CCCCCCCCNC(=S)NCCN1CCCCC1	i	-7.6	6.2	2.9	i	0.0
Cc1ccc(-n2nnnc2Sc2nc([N+](=O)[O-])nn2C)c(C)c1	i	-8.6	-5.5	-9.4	nt	nt
O=C(NC(=S)Nc1ccccc1O)c1cncc(Br)c1	i	-1.1	nt	-3.6	i	10.5*
CC1=NNC(=O)C1CC(=O)N/N=C/C(Br)=C/c1ccccc1 (stereo not given)	i	-23.1	nt	nt	nt	nt
O=C(O)CCC(=O)Nc1ccc(S(=O)(=O)c2ccc(NC(=O)CCC(=O)O)cc2)cc1	i	-18.9	nt	4.4	nt	nt
CCOc1ccc(CCN2C(=O)C(=O)N([C@@H](Cc3ccccc3)CN3CCC[C@H]3CN3C(=O)C(=O)NC[C@@H]3Cc3ccccc3)C[C@@H]2CC(C)C)cc1	i	-2.1	nt	nt	nt	nt
CSc1ccc(Cn2c(C)c(C(=O)NCc3ccc4c(c3)OCO4)sc2=O)cc1	i	6.9	nt	nt	nt	nt
CCOc1ccc(CN2C(=O)c3ccccc3C2=O)cc1C(=O)NC1CC(C)(C)NC(C)(C)C1	i	-2.4	nt	-15.6	i	97.9*
